PubChem BioAssay (NCI)
Values joined by “and” are separate entries in the source; they are usually repeats but may differ in a detail not shown here. Identical values can stand only once. Compounds without any hit were thinned out: in the full panel of roughly 83,000, 20% have a hit.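 Method: cells in 96-well plates; compound added at one concentration; 48 h incubation; percent growth measured; values under 10 scored active.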 Active and inactive are the calls of the source.

Experiments:
Test in all cases: NCI-60 one-dose screen, 48 h (100 = growth as untreated, 0 = no growth, -100 = all killed)
Conditions in all cases: 10 µM unless noted
SR leukemia = system: SR leukemia
RPMI-8226 leukemia = system: RPMI-8226 leukemia
OVCAR-8 ovarian = system: OVCAR-8 ovarian
OVCAR-5 ovarian = system: OVCAR-5 ovarian
OVCAR-4 ovarian = system: OVCAR-4 ovarian
SK-OV-3 ovarian = system: SK-OV-3 ovarian
IGROV1 ovarian = system: IGROV1 ovarian
OVCAR-3 ovarian = system: OVCAR-3 ovarian
HS 578T breast = system: HS 578T breast
NCI/ADR-RES ovarian = system: NCI/ADR-RES ovarian
T-47D breast = system: T-47D breast
BT-549 breast = system: BT-549 breast
MDA-MB-435 melanoma = system: MDA-MB-435 melanoma
SW-620 colon = system: SW-620 colon
MCF7 breast = system: MCF7 breast
HCC-2998 colon = system: HCC-2998 colon
KM12 colon = system: KM12 colon
HCT-116 colon = system: HCT-116 colon

Row | Structure (SMILES) | growth (SR leukemia) | growth (RPMI-8226 leukemia) | growth (OVCAR-8 ovarian) | growth (OVCAR-5 ovarian) | growth (OVCAR-4 ovarian) | growth (SK-OV-3 ovarian) | growth (IGROV1 ovarian) | growth (OVCAR-3 ovarian) | growth (HS 578T breast) | growth (NCI/ADR-RES ovarian) | growth (T-47D breast) | growth (BT-549 breast) | growth (MDA-MB-435 melanoma) | growth (SW-620 colon) | growth (MCF7 breast) | growth (HCC-2998 colon) | growth (KM12 colon) | growth (HCT-116 colon)
1 | COc1ccc(N/C=C/C2=[N+](C)c3ccccc3C2(C)C)c(OC)c1 | 101% (inactive) | 81.6% (inactive) | 93.6% (inactive) | 106% (inactive) | 91.7% (inactive) | 90.7% (inactive) | 106% (inactive) | 93.6% (inactive) | 99.9% (inactive) | 92.8% (inactive) | 89.5% (inactive) | 89.3% (inactive) | 95% (inactive) | 92.7% (inactive) | 87.7% (inactive) | 98.4% (inactive) | 103% (inactive) | 
2 | O=C(O)/C=C\C(=O)Nc1cccc2ccccc12 | 103% (inactive) and 70.2% (inactive) | 81.8% (inactive) and 95.4% (inactive) | 102% (inactive) and 105% (inactive) | 100% (inactive) and 104% (inactive) | 92.2% (inactive) and 115% (inactive) | 92% (inactive) and 103% (inactive) | 74.9% (inactive) and 129% (inactive) | 90.1% (inactive) and 113% (inactive) | 105% (inactive) and 104% (inactive) | 110% (inactive) and 104% (inactive) | 120% (inactive) and 107% (inactive) | 84.4% (inactive) and 91.7% (inactive) | 113% (inactive) and 103% (inactive) | 99.5% (inactive) and 106% (inactive) | 97.3% (inactive) and 101% (inactive) | 118% (inactive) and 96.8% (inactive) | 89.8% (inactive) and 106% (inactive) | 
3 | O=C1c2c(O)ccc(O)c2C(=O)c2c(NCCNCCO)ccc(NCCNCCO)c21 | -12.7% (active) | -21.8% (active) and -30.9% (active) | -41.6% (active) | -15.1% (active) and -78.6% (active) | -39.7% (active) | -23.4% (active) and -35.4% (active) | -10.4% (active) and -56.7% (active) | -50.5% (active) and -31.7% (active) | -22.8% (active) | 39.1% (inactive) and -9.1% (active) | -24% (active) and -46.9% (active) | -46.2% (active) and -85.9% (active) | -89.9% (active) and -94.9% (active) | -30.8% (active) and -81.8% (active) | -42% (active) | -88.5% (active) | -11.4% (active) and -25.6% (active) | 
4 | O=C(O)CCCl | 83.7% (inactive) | 101% (inactive) | 104% (inactive) | 99.1% (inactive) | 98.8% (inactive) | 118% (inactive) | 107% (inactive) | 115% (inactive) | 96.4% (inactive) | 108% (inactive) | 110% (inactive) | 113% (inactive) | 109% (inactive) | 105% (inactive) | 97.5% (inactive) | 104% (inactive) | 106% (inactive) | 
5 | C/C(=C\c1ccccc1)c1ccccn1 | 99.4% (inactive) | 114% (inactive) | 116% (inactive) | 118% (inactive) | 106% (inactive) | 106% (inactive) | 109% (inactive) | 106% (inactive) | 123% (inactive) | 110% (inactive) | 94.7% (inactive) | 110% (inactive) | 118% (inactive) | 105% (inactive) | 68.4% (inactive) | 117% (inactive) | 95.5% (inactive) | 
6 | O=c1n(CC2CO2)c(=O)n(CC2CO2)c(=O)n1CC1CO1 (stereo unspecified) | 17.8% (inactive) | 84.6% (inactive) | 64.4% (inactive) | 108% (inactive) | 100% (inactive) | 68.6% (inactive) | 52.3% (inactive) | 79.2% (inactive) | 104% (inactive) | 72.2% (inactive) | 53.5% (inactive) | 77.1% (inactive) | 82.9% (inactive) | 75.5% (inactive) | 42.5% (inactive) | 94.8% (inactive) | 90.3% (inactive) | 
7 | CN(C)CC1CCCCCC(CN(C)C)C1=O (stereo unspecified) | 5.93% (active) | 13.1% (inactive) | 80.3% (inactive) | 146% (inactive) | 79% (inactive) | 107% (inactive) | 34.2% (inactive) | -12.7% (active) | 85.8% (inactive) | 88.3% (inactive) | 22.2% (inactive) | 95% (inactive) | 81.2% (inactive) | -64.3% (active) | 24.7% (inactive) | 117% (inactive) | 102% (inactive) | -35.5% (active)
8 | CC(C)(O)C(=O)O | 119% (inactive) | 103% (inactive) | 109% (inactive) | 99.7% (inactive) | 105% (inactive) | 97.9% (inactive) | 101% (inactive) | 109% (inactive) | 102% (inactive) | 111% (inactive) | 100% (inactive) | 103% (inactive) | 107% (inactive) | 110% (inactive) | 93.8% (inactive) | 119% (inactive) | 107% (inactive) | 100% (inactive)
9 | NN1CCOC(c2ccccc2)C1 (stereo unspecified) | 29.8% (inactive) | 97.8% (inactive) | 103% (inactive) | 97.1% (inactive) | 119% (inactive) | 106% (inactive) | 122% (inactive) | 106% (inactive) | 99.5% (inactive) | 105% (inactive) | 109% (inactive) | 102% (inactive) | 106% (inactive) | 98% (inactive) | 91.8% (inactive) | 107% (inactive) | 101% (inactive) | 91.2% (inactive)
10 | Cl | 104% (inactive) | 115% (inactive) | 98.6% (inactive) | 105% (inactive) | 125% (inactive) | 115% (inactive) | 120% (inactive) | 119% (inactive) | 108% (inactive) | 102% (inactive) | 101% (inactive) | 112% (inactive) | 101% (inactive) | 100% (inactive) | 109% (inactive) | 108% (inactive) | 112% (inactive) | 
11 | O=c1[nH]cnc2c1ncn2C1OC(CO)C(O)C1O (stereo unspecified) | 106% (inactive) and 83.5% (inactive) and 88.4% (inactive) | 101% (inactive) and 93.6% (inactive) and 96.5% (inactive) | 106% (inactive) and 100% (inactive) and 103% (inactive) | 116% (inactive) and 114% (inactive) and 96.5% (inactive) | 126% (inactive) and 118% (inactive) and 117% (inactive) | 95.7% (inactive) and 104% (inactive) and 105% (inactive) | 118% (inactive) and 133% (inactive) and 64.6% (inactive) | 113% (inactive) and 111% (inactive) and 107% (inactive) | 109% (inactive) and 110% (inactive) and 91.9% (inactive) | 99.5% (inactive) and 105% (inactive) and 102% (inactive) | 103% (inactive) and 107% (inactive) and 90.2% (inactive) | 103% (inactive) and 123% (inactive) and 109% (inactive) | 121% (inactive) and 98.7% (inactive) and 90.2% (inactive) | 107% (inactive) and 113% (inactive) and 89.7% (inactive) | 100% (inactive) and 96.8% (inactive) and 95.6% (inactive) | 102% (inactive) and 113% (inactive) and 127% (inactive) | 111% (inactive) and 109% (inactive) | 102% (inactive) and 116% (inactive) and 92.9% (inactive)
12 | CCCCOC(=O)/C=C\C(=O)NC(N)=O | -22.3% (active) | 39.5% (inactive) | 71.1% (inactive) | 93.1% (inactive) | 93.4% (inactive) | 111% (inactive) | 74.1% (inactive) | 87.7% (inactive) | 99.1% (inactive) | 90.8% (inactive) | 60.4% (inactive) | 63.5% (inactive) | 99.4% (inactive) | 57.1% (inactive) | 81.1% (inactive) | 108% (inactive) | 106% (inactive) | 
13 | CCCCCCCCCCNC(=O)CI | -40.9% (active) | -37.1% (active) | 0.969% (active) | 95.8% (inactive) | -44.1% (active) | 5.75% (active) | -67.4% (active) | -70.3% (active) | 91.3% (inactive) | 2.88% (active) | -21.1% (active) | -87% (active) | 9.57% (active) | -33.9% (active) | 10.7% (inactive) | 98.4% (inactive) | 55.3% (inactive) | -28.3% (active)
